rTrxR1 inhibitor: blocks rat thioredoxin reductase 1 | O89049 | recombinant rTrxR1, NADPH fluorescence consumption, selenite substrate | Potency, µM (series often up to 114 µM), inactives show at the top dose activity change, negative = inhibition, most hits filed as inhibitors | 390,000 compounds, 1% hits | AID 588453; note: nearly all actives have a fitted effect of over 65% in size
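Rat TrxR1 (90 nM in the dispensed reagent) was pre-reduced with 400 uM NADPH for 5 min at room temperature, then incubated with compound for 15 min. After 400 uM selenite was added, NADPH fluorescence (Ex 340/Em 450 nm) was followed for 8 min.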
mIDH1 inhibitor: human IDH1 R132H inhibition | O75874 | IDH1-R132H enzyme, NADPH consumption, diaphorase/resazurin fluorescence | Potency, µM (top dose mostly 76.6 µM), without a hit: at the highest dose activity change, negative = inhibition, usual class: inhibitors | 390,000 compounds, 0.093% hits; note: nearly all actives have a fitted effect of over 65% in size
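IDH1-R132H (0.5 ug/mL) preincubated 30 min with compound, then NADPH (0.016 mM) and alpha-KG (2 mM) added; 80 min at RT, pH 7.5. Remaining NADPH coupled via diaphorase/resazurin to fluorescence (540/590 nm); concentration-response curves normalized to no-enzyme control.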
TrxR1 substrate: is turned over as a substrate by rat TrxR1 | 390,000 compounds, 0.01% hits | Potency, µM (series often up to 114 µM), inactives show top-dose activity change, negative = substrate turnover | purified TrxR1 substrate turnover, NADPH consumption readout; note: nearly all actives have a fitted effect of over 50% in size
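Rat TrxR1, dispensed at 90 nM, was prereduced with 400 uM NADPH (final) for 5 min at ~22 deg C, then incubated with compound 15 min before 400 uM selenite. A first-read NADPH fluorescence drop versus no-compound background flagged substrates.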
VDR inh: inhibitors of human vitamin D receptor; 400,000 compounds, 0.93% hits; P11473; VDR-SRC2-3 peptide fluorescence polarization, 2 h; Potency, µM, inactives show max response, negative = inhibition, usual class: inhibitors
Target sequence (P11473 whole entry, looked up): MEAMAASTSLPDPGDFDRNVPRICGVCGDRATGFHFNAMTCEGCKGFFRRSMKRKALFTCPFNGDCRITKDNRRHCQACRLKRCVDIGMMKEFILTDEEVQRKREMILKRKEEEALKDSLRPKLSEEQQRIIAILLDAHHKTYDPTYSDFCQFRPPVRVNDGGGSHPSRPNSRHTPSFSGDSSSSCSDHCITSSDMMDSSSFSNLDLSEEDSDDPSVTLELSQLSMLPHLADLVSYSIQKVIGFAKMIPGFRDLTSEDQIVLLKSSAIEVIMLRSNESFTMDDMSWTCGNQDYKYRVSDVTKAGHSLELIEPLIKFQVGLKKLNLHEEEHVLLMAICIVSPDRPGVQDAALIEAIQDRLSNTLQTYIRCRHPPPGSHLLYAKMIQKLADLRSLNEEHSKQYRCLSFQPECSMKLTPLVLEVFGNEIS
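After 23 nl compound addition and a short centrifugation, plates sat for 2 hours at ambient temperature; polarization of fluorescence then indicated loss of VDR binding to peptide SRC2-3.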
PLK1 PBD block: inhibitors of human PLK1 polo-box domain binding; Potency, µM, for inactives: max response, negative = inhibition, most hits filed as inhibitors; Plk1 PBD binding of FITC phosphopeptide, fluorescence polarization; 360,000 compounds, 2.8% hits; AID 720504; note: series mostly up to about 57 µM; nearly all actives have a fitted effect of over 65% in size
Sfp PPTase inh: inhibitors of Bacillus subtilis Sfp phosphopantetheinyl transferase; Biochemical Sfp PPTase activity, qHTS; Potency, µM, inactives show largest response in the series, negative = inhibition, actives largely listed as inhibitors; Q9F4F7; 310,000 compounds, 3.5% hits; AID 1490;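 note: the enzyme is Sfp with the accession as filed and its product quenches rhodamine fluorescence; 0% = enzyme reaction without inhibitor and -100% = no enzyme wells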
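Reaction rates are the 30-min fluorescence difference (ex 525, em 598 nm) in wells containing 15 nM Sfp, 5 uM rhodamine-CoA and 12.5 uM BHQ-2-YbbR at pH 7.6 with 10 mM MgCl2.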
Starred values were filed as active, the others as inactive; ? = inconclusive; nt = no result shown; [ ] = remark or other dose. Sampled rows, rich in hits. Any-hit rate of the full collection: about 5.2%. Calls come from the whole dose curve; as a rule, active = well fitted curve in the direction sought with a large enough effect; inconclusive = small, poorly fitted or top-dose-only effect, or another doubt; inactive = no such curve, though single readings can be large; an effect the other way counts as inactive or inconclusive. Unless noted, % is set by controls: 0 for no effect and ±100 for the full control effect; potency is the fitted concentration of half-maximal effect.

SMILES | rTrxR1 inhibitor | mIDH1 inhibitor | TrxR1 substrate | VDR inh | PLK1 PBD block | Sfp PPTase inh
Cc1ccccc1C(=O)Nc1ccc(S(=O)(=O)N2CCCC2)cc1 | 20%[57.1 µM] | 3% | 3%[57.1 µM] | 6% | 0% | -4%
COc1ccc(-c2c[n+]3c(n2-c2ccccc2)CCCCC3)cc1 | -11% | 4% | -6% | 0% | 30µM* | 17%
CC1(C)CC(=O)C(C(=O)/C=C/c2ccco2)C(=O)C1 | -10% | 2% | -13% | ? | 9.5µM* | 4%
CCOc1cccc(C(=O)NC(=S)Nc2ccc(N3CCN(CC)CC3)cc2)c1 | -51% | 6% | -10%[57.1 µM] | 18% | -12% | -6%
Cc1ccc(NC(=O)C(=O)NCC2CCCO2)cc1 (stereo not drawn) | 25% | 5% | 3% | 5% | -12% | 17%
O=C(COc1ccccc1)Nc1ccc2nc(SCC(=O)N3CCOCC3)sc2c1 | 19% | 5% | 1% | 10% | nt | nt
O=C(Nc1ccc(F)cc1)N1CCOCC1 | 6% | -1% | 1% | 14% | -12% | 8%
COc1cc(/C=C2\C(=O)NN(c3ccccc3)C2=O)cc([N+](=O)[O-])c1O | -42% | 30% | -8%[57.1 µM] | -30% | ? | ?
C[N+](C)(C)c1ccc(/C=N/Nc2nc(Cl)c(C#N)c(Cl)c2Cl)cc1 | 71µM* | 6% | -13% | 1% | 20% | -7%
COc1ccc(/C(C)=N/Nc2nc3ccccc3n3cnnc23)cc1OC | 16%[57.1 µM] | 10% | 11%[57.1 µM] | -8% | -4% | 14%
Cc1ccc(NC(CC(=O)c2ccccc2)C(=O)O)cc1Cl (stereo not drawn) | -35% | 0% | -3% | ? | 24µM* | ?
Nc1nc2c(s1)CCc1ccccc1-2 | 9% | 18% | 0% | ? | ? | 79µM*
CCCCCCCc1ccc(-c2ccc(O)cc2)nc1 | 21%[57.1 µM] | 16% | 5%[57.1 µM] | 0% | 24µM* | 25%
O=C(NCN1CCc2ccccc2C1)c1cnccn1 | 20µM* | -8% | -4% | 8% | -24% | 3%
CC1=NN(C(N)=S)C(=O)C1N=Nc1c(C)cc(C)cc1C (stereo not drawn) | -17% | 3% | 0% | -14% | -19% | -7%
Cc1ccc(S(=O)(=O)Nc2ccnc3ccccc23)cc1 | 2% | 0% | -9% | ? | 27µM* | 13%
CCOC(=O)c1cc(-c2ccccc2)sc1NC(=O)C(C)Sc1nnc(C)s1 (stereo not drawn) | 16% | -1% | 2% | -12% | 4% | 13%
Cc1cc(NC(=O)c2cnn(-c3ccccc3)c2-n2cccc2)ccc1Br | 25% | -6% | 9% | 8% | nt | nt
Oc1ccc(-c2cnns2)c(O)c1 | -9% | 4% | 0% | -20% | ? | 56µM*
Clc1cccc(-c2ccc(/C=N/n3cnnc3)o2)c1 | 0% | 5% | 5% | -16% | -4% | -21%
Cn1cnc(Sc2ncnc3nc[nH]c23)c1[N+](=O)[O-] | -19% | 2% | 9% | 9% | ? | 40µM*
O=C(NCc1ccccc1)C(=O)NCC(c1cccs1)S(=O)(=O)c1cccs1 (stereo not drawn) | 9%[57.1 µM] | 56% | -1%[57.1 µM] | 4% | nt | nt
O=C(O)c1ccc(CNc2ncnc3nc[nH]c23)cc1 | 13% | nt | -1% | -27% | nt | nt
O=C(/C=C/c1ccc(O)cc1)c1ccccc1O | nt | nt | nt | 5.6µM* | nt | -43%
CCC(=O)Nc1sc(C(=O)Nc2ccccc2F)c(C)c1C(=O)OC | 14%[57.1 µM] | 9% | -6%[57.1 µM] | 5% | 3% | 6%
SMILES | rTrxR1 inhibitor | mIDH1 inhibitor | TrxR1 substrate | VDR inh | PLK1 PBD block | Sfp PPTase inh
Cc1ccc(NC(=O)Cn2c(C)cc(C)c(C#N)c2=O)cc1F | 6%[57.1 µM] | 0% | 2%[57.1 µM] | 7% | nt | nt
CCOc1ccc(OCC(=O)N2CCOCC2)cc1 | 7%[57.1 µM] | 7% | 7%[57.1 µM] | -22% | -7% | 7%
CCCn1c(NC(=O)c2ccc(C)cc2)nc2ccccc21 | 5%[57.1 µM] | 7% | 4% | -20% | 27µM* | 35%
CSCC[C@H](N)C(=O)N1CCC(C(=O)N[C@H](C)C(=O)Nc2ccc(C(C)C)cc2)CC1 | -40%[57.1 µM] | 5% | 8% | -3% | -5% | 18%
Cc1cc(=O)nc2c3ccccc3n(C(C)C(=O)NCCC(C)C)n12 (stereo not drawn) | 1% | -3% | 3% | -28% | 27µM* | 17%
COc1cccc(CN(C)C(=O)c2ccccc2Sc2ccccc2C#N)c1OC | 22% | 8% | -8% | ? | ? | 7%
Cc1nnc(N2CCN(C(=O)NC(C)C)CC2)c2nn(-c3ccccc3)c(C)c12 | 24%[57.1 µM] | nt | 6%[57.1 µM] | 10% | nt | nt
O=C(Oc1ccccc1)c1ccc(NC(=O)c2ccco2)cc1 | -7% | 2% | -2% | -22% | 24µM* | -36%
Cc1ccccc1C1N=C2Oc3ccccc3C=C2C(=O)N1 (stereo not drawn) | nt | nt | nt | nt | -8% | nt
COc1cc(C2/C(=C(\O)c3ccc4c(c3)CC(C)O4)C(=O)C(=O)N2CC2CCCO2)cc(OC)c1OC (stereo not drawn) | ? | 3% | -19% | -6% | -3% | 2%
CC(C)[C@H](NS(=O)(=O)c1ccc2c(c1)OCCO2)C(=O)OCC(=O)Nc1ccccc1Cl | -4% | 7% | -7% | 2% | -1% | 13%
COc1ccc(N2CCN(C(=O)c3ccc4c(c3)NC(=O)C(CSCc3cccc(F)c3)N4)CC2)cc1 (stereo not drawn) | nt | nt | nt | nt | nt | 56µM*
COC(=O)c1cc(-c2ccccc2)sc1NC(=O)CN1C(=O)c2ccccc2C1=O | -12% | 0% | -10% | -27% | 12µM* | 20µM*
CN(CCO)c1cc(N2CCCCC2)c2nonc2c1[N+](=O)[O-] | 45µM* | 4% | -18% | -9% | -7% | -9%
CC(=O)c1ccc(NC(=O)C2CC2c2ccccc2)cc1 (stereo not drawn) | 0%[57.1 µM] | 0% | 6%[57.1 µM] | -6% | ? | nt
Nc1nonc1-c1nc2ccccc2n1CC(=O)N/N=C/c1ccc(-c2ccccc2C(=O)O)o1 | -18%[57.1 µM] | 1% | -6%[57.1 µM] | 9% | -20% | ?
O=C(COC(=O)c1ccc([N+](=O)[O-])o1)Nc1cccc2ccccc12 | 20µM* | 3% | -1% | 7% | -13% | -14%
Cc1cc(/C=C2/C(=O)NN(c3ccccc3)C2=O)c(C)n1-c1ccc(O)cc1 | -14% | 1% | -13% | ? | -12% | 4%
CC1=NNC(=O)C1Oc1ccccc1 (stereo not drawn) | -4% | -4% | -1% | -6% | 1% | 8%
CN(C(=S)Nc1ccc(Oc2ccccc2)cc1)c1ccc(O)cc1 | ? | 3% | -16% | ? | -17% | 7.9µM*
CCCCN(C)CCCNC(=O)C1CCN(c2nc3ccc(CC)cc3s2)CC1 | 3% | 17% | -3% | -23% | nt | nt
NC(=O)c1c(NC(=S)Nc2ccc(F)cc2)sc2c1CCCC2 | -4%[57.1 µM] | 3% | 14%[57.1 µM] | -19% | ? | 22µM*
COC(=O)N1C2CC3(C)CC(=O)CC1(C)C3c1ccccc12 (stereo not drawn) | nt | nt | nt | nt | nt | -1%
O=C(COC(=O)/C=C/c1cccc(F)c1)NC1CCCCC1 | nt | 2% | nt | nt | 0% | nt

Compound activity (PubChem)
